Tests used:
Type in all cases: functional
[1] = target: Solute carrier family 2, facilitated glucose transporter member 1 (Homo sapiens) (UniProt P11166); test: ST_JUDE_LEISH: Cytotoxicity at 2uM final concentration against transgenic Leishmania Mexicana promastigotes LmGLUT1 that are glucose transport deficient and complemented with the human glucose transporter GLUT1. Activity is measured by DNA content using SYBR green in vitro
[2] = target: Hexose transporter 1 (Plasmodium falciparum) (UniProt O97467); test: ST_JUDE_LEISH: Cytotoxicity at 2uM final concentration against transgenic Leishmania Mexicana promastigotes LmPfHT that are glucose transport deficient and complemented with the Plasmodium falciparum hexose transporter. Activity is measured by DNA content using SYBR green in vitro
[3] = target: Glucose transporter (Leishmania mexicana) (UniProt O61059); test: ST_JUDE_LEISH: Cytotoxicity at 2uM final concentration against transgenic Leishmania Mexicana promastigotes LmGT2 that are glucose transport deficient and complemented with the L. Mexicana glucose transporter 2. Activity is measured by DNA content using SYBR green in vitro

Sequence of Solute carrier family 2, facilitated glucose transporter member 1 (Homo sapiens) (P11166 whole entry): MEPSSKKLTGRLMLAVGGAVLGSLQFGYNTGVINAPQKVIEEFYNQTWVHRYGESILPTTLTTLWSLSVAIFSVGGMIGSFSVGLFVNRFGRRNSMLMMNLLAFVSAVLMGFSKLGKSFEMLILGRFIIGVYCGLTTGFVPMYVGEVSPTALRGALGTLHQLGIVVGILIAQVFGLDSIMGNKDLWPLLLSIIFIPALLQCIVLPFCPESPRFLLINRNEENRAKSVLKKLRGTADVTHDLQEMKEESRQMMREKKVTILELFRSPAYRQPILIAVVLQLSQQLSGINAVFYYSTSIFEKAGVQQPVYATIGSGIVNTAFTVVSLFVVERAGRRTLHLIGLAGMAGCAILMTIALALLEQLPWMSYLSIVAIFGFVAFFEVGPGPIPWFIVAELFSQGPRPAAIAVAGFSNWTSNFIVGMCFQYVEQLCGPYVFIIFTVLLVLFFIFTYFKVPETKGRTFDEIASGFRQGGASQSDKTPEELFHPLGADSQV

**Q.** With `Cc1[nH]cnc1CSCCNC(=N)NCCCCCCCCNC(=N)NCCSCc1nc[nH]c1C` as the molecule, how does the inhibition [1] read?
**A.** -1.07%

**Q.** What about the inhibition [2] of the same molecule?
**A.** 0.71%

**Q.** What about the inhibition [3] of the same molecule?
**A.** -0.05%

**Q.** `O=C(/C=C/c1ccc(Cl)cc1)NCCCCCN1CCN(C(=O)C=Cc2ccc(Cl)c(Cl)c2)CC1` was tested. Which inhibition [1] did it give?
**A.** 2.44%

**Q.** And the inhibition [2]?
**A.** 0.82%

**Q.** What about the inhibition [3] of the same molecule?
**A.** -2.29%

**Q.** Which results are given for `Oc1ccc(Nc2nc(N3CCCC3)c3ccccc3n2)cc1`?
**A.** inhibition [1]: 2.69%; inhibition [2]: 1.64%; inhibition [3]: -0.61%

**Q.** `CC(C)NCc1ccc(-c2cccc(-c3nc4cc(C(F)(F)F)ccc4[nH]3)c2)cc1` was tested. Which inhibition [1] did it give?
**A.** 3.55%

**Q.** What about the inhibition [2] of the same molecule?
**A.** 3.48%

**Q.** What about the inhibition [3] of the same molecule?
**A.** 4.16%

**Q.** What does the source list for `O=C(/C=C/c1ccc(Cl)c(Cl)c1)NCCCCCN1CCC(NC(=O)Nc2cc(F)cc(F)c2)CC1`?
**A.** inhibition [1]: -0.2%; inhibition [2]: 1.46%; inhibition [3]: 4.15%

**Q.** `Cc1ccc(Nc2ccnc3cc(-c4nccs4)ccc23)cc1C(O)c1ccccc1` (stereo unspecified) was tested. Which inhibition [1] did it give?
**A.** 3.59%

**Q.** What about the inhibition [2] of the same molecule?
**A.** 2.96%

**Q.** What about the inhibition [3] of the same molecule?
**A.** 3.72%

**Q.** Which inhibition [1] does the source give for `O=C(Cc1cccc(Cl)c1)Nc1ccc(N2CCC(NCc3ccc4ncccc4c3)CC2)cc1` here?
**A.** 12.6%

**Q.** And the inhibition [2]?
**A.** 13.6%

**Q.** What about the inhibition [3] of the same molecule?
**A.** 8.71%

**Q.** What does the source list for `Cc1cc(NC(=O)Nc2ccc(N(C)C)cc2)c2cc(Cl)ccc2n1`?
**A.** inhibition [1]: 1.15%; inhibition [2]: 0.69%; inhibition [3]: 0.88%

**Q.** With `CCOCn1c(-c2ccccc2)cc2c3c(N)nc(N)nc3ccc21` as the molecule, how does the inhibition [1] read?
**A.** 98.3%

**Q.** What about the inhibition [2] of the same molecule?
**A.** 100%

**Q.** What about the inhibition [3] of the same molecule?
**A.** 101%

**Q.** What does the source list for `N#Cc1ccc(N(CCOc2ccc3c(c2)CCC(=O)N3)Cc2ccccc2C(F)(F)F)cc1C(F)(F)F`?
**A.** inhibition [1]: 7.14%; inhibition [2]: 4.94%; inhibition [3]: 5.81%

**Q.** With `O=C(C=Cc1ccc(Cl)c(Cl)c1)NCCCCCN1CCC(CCCNS(=O)(=O)c2ccc(Br)cc2)CC1` as the molecule, how does the inhibition [1] read?
**A.** 3.69%

**Q.** What about the inhibition [2] of the same molecule?
**A.** -0.68%

**Q.** What about the inhibition [3] of the same molecule?
**A.** 4.73%

**Q.** How did the inhibition [1] turn out when `O=S(=O)(Nc1cccc(CCN2CCC(N3CCCCC3)CC2)c1)c1ccccc1C(F)(F)F` was run?
**A.** 1.15%

**Q.** What about the inhibition [2] of the same molecule?
**A.** 0.31%

**Q.** And the inhibition [3]?
**A.** -2.06%

**Q.** With `COc1ccc(Cc2c(C)nc3nc(N)nc(N)c3c2C)cc1OC` as the molecule, how does the inhibition [1] read?
**A.** 13.6%

**Q.** And the inhibition [2]?
**A.** 15%

**Q.** What about the inhibition [3] of the same molecule?
**A.** 12.1%

**Q.** Which inhibition [1] does the source give for `COc1ccc(CNCc2cccc(-c3csc(-c4nc5ccccc5[nH]4)c3)c2)cc1` here?
**A.** -1.65%

**Q.** What about the inhibition [2] of the same molecule?
**A.** -1.34%

**Q.** What about the inhibition [3] of the same molecule?
**A.** 2.49%

**Q.** For `CCCC(CNCc1cccc(SC(F)(F)F)c1)CNc1cc(=O)c2ccccc2[nH]1` (stereo unspecified), which inhibition [1] is on record?
**A.** -0.14%

**Q.** What about the inhibition [2] of the same molecule?
**A.** 1.41%

**Q.** And the inhibition [3]?
**A.** 3.17%

**Q.** With `COc1ccc(CCN(C)CCOc2ccc(NC(=O)COc3ccc4sc5ccccc5c(=O)c4c3)cc2)cc1OC` as the molecule, how does the inhibition [1] read?
**A.** 3.46%

**Q.** What about the inhibition [2] of the same molecule?
**A.** 4.33%

**Q.** What about the inhibition [3] of the same molecule?
**A.** 1.11%

**Q.** `O=C(Nc1ccccc1Cl)c1cc2ccccc2cc1O` was tested. Which inhibition [1] did it give?
**A.** -2.32%

**Q.** What about the inhibition [2] of the same molecule?
**A.** -1.17%

**Q.** And the inhibition [3]?
**A.** -0.43%

Reference: ChEMBL document CHEMBL3433997, “St. Jude Leishmania screening dataset” (2016)
